# In PubChem BioAssay (NCI):
# Values joined by “and” are separate entries in the source; they are usually repeats but may differ in a detail not shown here. Equal entries are not always repeated. About 83,000 compounds went through this panel and 20% of them were active in at least one assay; those are over-represented in the sample as a whole.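 Activity criterion: percent growth below 10, measured after cells in 96-well plates were exposed to a single compound concentration for 48 hours.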 A number with no mark means an inactive call. Active and inactive are the calls of the source.
# Experiments:
# Experiment in all cases: NCI-60 one-dose screen, 48 h (100 = growth as untreated, 0 = no growth, -100 = all killed)
# Details in all cases: 10 µM unless noted
# SR leukemia = tested on: SR leukemia
# RPMI-8226 leukemia = tested on: RPMI-8226 leukemia
# OVCAR-8 ovarian = tested on: OVCAR-8 ovarian
# OVCAR-5 ovarian = tested on: OVCAR-5 ovarian
# OVCAR-4 ovarian = tested on: OVCAR-4 ovarian
# SK-OV-3 ovarian = tested on: SK-OV-3 ovarian
# IGROV1 ovarian = tested on: IGROV1 ovarian
# OVCAR-3 ovarian = tested on: OVCAR-3 ovarian
# HS 578T breast = tested on: HS 578T breast
# NCI/ADR-RES ovarian = tested on: NCI/ADR-RES ovarian
# T-47D breast = tested on: T-47D breast
# BT-549 breast = tested on: BT-549 breast
# MDA-MB-435 melanoma = tested on: MDA-MB-435 melanoma
# MCF7 breast = tested on: MCF7 breast
# HCT-116 colon = tested on: HCT-116 colon
# HCC-2998 colon = tested on: HCC-2998 colon
# KM12 colon = tested on: KM12 colon
# SW-620 colon = tested on: SW-620 colon
SMILES,growth (SR leukemia),growth (RPMI-8226 leukemia),growth (OVCAR-8 ovarian),growth (OVCAR-5 ovarian),growth (OVCAR-4 ovarian),growth (SK-OV-3 ovarian),growth (IGROV1 ovarian),growth (OVCAR-3 ovarian),growth (HS 578T breast),growth (NCI/ADR-RES ovarian),growth (T-47D breast),growth (BT-549 breast),growth (MDA-MB-435 melanoma),growth (MCF7 breast),growth (HCT-116 colon),growth (HCC-2998 colon),growth (KM12 colon),growth (SW-620 colon)
COc1ccc(Oc2nc(Nc3ccc(N4CCOCC4)cc3)ncc2NC(=O)c2cccc(C(F)(F)F)c2)cc1,35.7%,59.8%,78.5%,111%,96.4%,85.7%,88.5%,82.7%,91.4%,79.7%,76.5%,96.9%,98.2%,79.3%,70.2%,75.9%,59.3%,–
C=C(C)[C@@H]1CC[C@]2(C(=O)N3CCN(C)CC3)CC[C@]3(C)[C@H](CC[C@@H]4[C@@]5(C)CC(CCCNC(C)=O)(CCCNC(C)=O)[C@H](OC(C)=O)C(C)(C)[C@@H]5CC[C@]43C)[C@@H]12,76.2%,75.5%,106%,102%,111%,102%,102%,104%,96.6%,98.7%,89.9%,104%,94.4%,89.1%,–,106%,–,99.2%
C[N+]1=C(/C=C\C=C\c2ccccc2)C(C)(C)c2ccccc21,-14.3% (active),-25.5% (active),12.2%,45.1%,39.9%,92.8%,19.9%,-4.63% (active),25%,75.3%,-1.09% (active),22.5%,9.04% (active),7.58% (active),–,47.9%,–,19.8%
COc1ccc2c(c1)c(-c1nc(-c3c[nH]c4c(Cl)nccc34)cs1)cn2C,32.1%,78%,95.1%,57.4%,34%,78.6%,56.5%,47.9%,87.6%,95.5%,-4.46% (active),98.8%,98.3%,8.44% (active),92.7%,–,30.8%,103%
O=C(NCc1ccc(Cn2c(=O)sn(-c3ccc(Cl)cc3)c2=O)cc1)OCc1ccc2c(Cl)cc(Cl)c(O)c2n1,51.9%,46.8%,38.1%,74.9%,67.3%,76%,49.2%,63.7%,69.7%,6.82% (active),60.2%,60.6%,54.7%,50.3%,29.3%,67.9%,–,–
COc1cc(OC)cc(-c2ccc(-c3ccc(C(=N)N)cn3)s2)c1,6.61% (active),-1.98% (active),17.8%,89.8%,28.4%,82.2%,78.4%,5.54% (active),84.9%,95.4%,96.7%,95.1%,82.5%,13%,–,56.1%,40.7%,5.08% (active)
N=C(N)c1ccc(-c2ccc(-c3ccc(Cl)c(Cl)c3)s2)cc1,5.08% (active),-15.6% (active),-17% (active),15.2%,-16.2% (active),94.6%,-49.5% (active),-87.9% (active),94%,83.5%,62.1%,109%,14.4%,-62.4% (active),-46.6% (active),–,-91.4% (active),-65.1% (active)
COc1cc2cc(NCc3ccncc3)nc(C)c2cc1OC,70.9%,106%,91.5%,80.7%,94.4%,77.6%,113%,107%,83.5%,97.2%,71.2%,77.9%,106%,93.4%,–,106%,109%,107%
COc1ccc(C(CC(=O)c2ccc3c(c2)OCO3)C(=O)O)cc1OC (stereo not given),116% and 90.8%,103% and 96.1%,107% and 106%,118% and 99.9%,132% and 108%,113% and 105%,131% and 106%,119% and 102%,94.8% and 121%,106% and 98.5%,104% and 91.9%,115% and 106%,108% and 102%,100% and 96.6%,119% and 97.1%,–,110% and 95.7%,100% and 108%
CCOC(=O)c1cc2c(n1Cc1cc(OC)cc(OC)c1Br)-c1nc(NC(C)=O)sc1CCC2,58.9%,60.5%,64.9%,115%,73.4%,82.1%,87.5%,81.4%,64.6%,78.6%,38.5%,92.9%,83.9%,57.6%,78.2%,–,67.6%,81.3%
Cc1cccc(Cc2cnc(NC(=O)CCCOc3ccc(Cl)cc3)s2)c1,18.4%,22.9%,37.6%,36.2%,31.3%,36.4%,39.1%,7.26% (active),21.4%,32.3%,33.5%,61.5%,-53.2% (active),20%,16.4%,48.9%,21.8%,–
COc1ccc(/C=N/C2=C(C#N)C(c3ccccc3)c3c(ccc4ccccc34)O2)cc1 (stereo not given),17.5%,-2.96% (active),37.6%,48.8%,52.3%,45.3%,23.5%,-11% (active),17.5%,10.3%,36.3%,35.7%,-59.2% (active),15.4%,–,48.8%,29.1%,29.4%
CC1(C)C(N)=Nc2cc(OCCCCN3Cc4ccccc4C3)c(OCC3CC3)cc21,93.4%,100%,76.2%,80.3%,82.6%,89%,79.4%,78%,88.3%,92.6%,37.7%,83.7%,71.9%,48.5%,47%,-0.545% (active),96%,–
COc1c(NC=O)c2c(c([N+](=O)[O-])c1OC)C(=O)OC2,86.9%,78% and 96.5%,101% and 109%,120% and 99.7%,103%,107% and 108%,103%,115%,109% and 86.8%,117% and 108%,109% and 93.1%,94.4%,115% and 101%,97.2% and 89.6%,108% and 106%,105% and 89.9%,–,–
N#CC1C(=O)c2ccccc2C1c1ccccc1 (stereo not given),85.1% and 106%,111% and 102%,96.9% and 97.3%,110% and 104%,99.5% and 99.2%,105% and 114%,100% and 110%,84.9% and 107%,116% and 105%,108% and 107%,96.5% and 99.9%,107%,104% and 102%,102% and 99.5%,–,111% and 115%,109% and 102%,121% and 104%
CON1CCC[C@]2(C)[C@H]3CC[C@@H]4[C@H]5[C@@H](O)C(C)(C)CC[C@]5(CO)CC[C@@]4(C)[C@]3(C)CC[C@H]2C1(C)C,88.4%,89.1%,95.2%,102%,100%,90.1%,103%,104%,108%,111%,79.8%,115%,94.5%,98.5%,88.6%,103%,105%,–
NCCOCCOc1ccccc1,101%,88.7%,107%,104%,98%,112%,103%,106%,115%,102%,101%,106%,107%,91.2%,99.4%,94.2%,105%,–
